Data: PubChem BioAssay (Tox21)
Records with an inconclusive call do not appear. Active and inactive are the calls of the source. Unless noted, calls follow the shape of the dose curve; as a rule, active = well fitted curve in the direction sought with a large enough effect in the repeat runs; inconclusive = weak or mixed curves; inactive = no such curve, though single readings can be large; an effect the other way counts as inactive or inconclusive.

Assays:
[1] = qHTS assay to identify small molecule agonists of the vitamin D receptor (VDR) signaling pathway - cell viability counter screen (AID 743224); also: series mostly up to about 63 µM; nearly all actives have a fitted effect of over 50% in size
How it was run: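 VDR-bla cell line, quantitative HTS format; 16 h compound incubation (37C, 5% CO2); ATP-based CellTiter-Glo luminescence measured in the reporter assay wells.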

[2] = qHTS assay to identify small molecule antagonists of the vitamin D receptor (VDR) signaling pathway - cell viability counter screen (AID 743225); also: nearly all actives have a fitted effect of over 50% in size
How it was run: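 Read-out: CellTiter-Glo luminescence measured 30 min after reagent addition at room temperature. Cells were VDR-bla HEK 293T exposed 16 h at 37C, 5% CO2, to compound with 3 nM final calcitriol agonist.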

[3] = qHTS assay to identify small molecule agonists of the NFkB signaling pathway (AID 1159509; active = well fitted curve in the direction sought with a large enough effect in the signal ratio in the repeat runs, not every such curve was filed as active; the % refers to the signal ratio; also: series mostly up to about 61 µM)
How it was run: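 NFkB-bla ME-180 cells carry a beta-lactamase reporter under an NF-kB response element. They were plated overnight, then exposed to compounds for 5 h at 37 C. Read-out is LiveBLAzer FRET after 1.5 hr at room temperature (405 nm excitation; 460/530 nm emission).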

[4] = qHTS assay to identify small molecule agonists of the NFkB signaling pathway - cell viability counter screen (AID 1159515; calls by dose curve; also: series mostly up to about 61 µM; nearly all actives have a fitted effect of over 55% in size)
How it was run: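 Viability in NFkB-bla ME-180 cells was measured by CellTiter-Glo luminescence, 30 min room temperature, in wells already treated 5 hr with compounds and read for reporter FRET.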

[5] = qHTS assay to identify small molecule agonists of the endoplasmic reticulum stress response signaling pathway (AID 1159516; active = well fitted activation curve with a large enough effect in the signal ratio in the repeat runs, not every such curve was filed as active; the % refers to the signal ratio)
How it was run: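 ER stress element reporter (bla) in HeLa. 1,500 cells/well, overnight attachment; 5 hr compound; 2 hr RT substrate; dual-emission fluorescence.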

[6] = qHTS assay to identify small molecule agonists of the endoplasmic reticulum stress response signaling pathway - cell viability counter screen (AID 1159517; calls by dose curve;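 also: HeLa cells carrying an ER stress response element beta-lactamase reporter; series mostly up to about 61 µM; nearly all actives have a fitted effect of over 50% in size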)
How it was run: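 HeLa cells carrying an ESRE-driven beta-lactamase reporter receive compound for 5 hr at 37 C. Cell viability is then gauged with CellTiter-Glo by luminescence, 30 min at room temperature.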

[7] = qHTS assay to identify small molecule antagonists of the retinoid-related orphan receptor gamma (ROR-gamma) signaling pathway - cell viability counter screen (AID 1159520); also: nearly all actives have a fitted effect of over 50% in size
How it was run: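 Cytotoxicity was read from cellular ATP (CellTiter-Glo luminescence) after 16 hr at 37 C with 1 uM doxycycline induction. The inducer was added 2 hr after compound transfer to Tet-on ROR gamma CHO cells.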

[8] = molecular target: Nuclear receptor ROR-gamma (Homo sapiens) (UniProt P51449); assay: qHTS assay to identify small molecule antagonists of the retinoid-related orphan receptor gamma (ROR-gamma) signaling pathway (AID 1159521)
How it was run: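 CHO Tet-on RORγ, RORE-luc reporter. Cpd 2 h pre-incubation, then dox hyclate 1 uM final, 16 h, 37 C/5% CO2. ONE-Glo luminescence; decrease = antagonist.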

[9] = qHTS assay to identify small molecule agonists of the AP-1 signaling pathway - cell viability counter screen (AID 1159525; calls by dose curve; also: nearly all actives have a fitted effect of over 55% in size)
How it was run: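 Luminescent ATP readout (Cell Titer Glo, 30 min RT), normalised to DMSO and tetra n-octyl ammonium bromide controls. Cells were ME-180 AP-1-bla in 0.5% dialyzed FBS Opti-MEM, with a 5 h, 37 °C compound exposure.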

[10] = qHTS assay to identify small molecule agonists of the AP-1 signaling pathway (AID 1159526; calls by dose curve)
[11] = molecular target: Retinoic acid receptor RXR-alpha (Homo sapiens) (UniProt P19793); assay: qHTS assay to identify small molecule agonists of the RXR signaling pathway (AID 1159527; calls by dose curve; also: nearly all actives have a fitted effect of over 35% in size)
Chain of Retinoic acid receptor RXR-alpha (Homo sapiens) (P19793 whole entry, looked up): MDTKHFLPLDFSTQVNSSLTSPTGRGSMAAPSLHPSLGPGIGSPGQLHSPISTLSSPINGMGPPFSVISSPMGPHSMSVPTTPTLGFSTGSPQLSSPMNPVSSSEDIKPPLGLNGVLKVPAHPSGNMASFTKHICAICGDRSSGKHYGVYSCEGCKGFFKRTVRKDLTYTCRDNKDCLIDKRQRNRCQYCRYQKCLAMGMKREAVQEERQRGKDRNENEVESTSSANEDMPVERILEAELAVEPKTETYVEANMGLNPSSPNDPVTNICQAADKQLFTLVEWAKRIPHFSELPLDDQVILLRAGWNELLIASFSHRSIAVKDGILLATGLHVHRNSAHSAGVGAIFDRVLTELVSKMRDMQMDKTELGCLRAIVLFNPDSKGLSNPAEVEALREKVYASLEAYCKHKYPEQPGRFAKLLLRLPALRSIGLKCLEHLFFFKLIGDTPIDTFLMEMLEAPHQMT
How it was run: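 Read-out: beta-lactamase FRET ratio (405 nm excitation, 460 and 530 nm emission) after 2 hr substrate loading at room temperature. Cells were RXR-alpha-UAS-bla HEK 293T treated with compounds for 16 hr in 2% charcoal-stripped FBS medium.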

[12] = qHTS assay to identify small molecule agonists of the RXR signaling pathway - cell viability counter screen (AID 1159529)
How it was run: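 HEK 293T RXRa-bla cells, 2% CS-FBS; 5 h settle; cpd 16 h 37 C, 5% CO2; CellTiter-Glo 30 min RT, luminescence. Tetraoctyl ammonium bromide as positive control.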

[13] = qHTS assay to identify small molecule antagonists of the retinoid acid receptor (RAR) signaling pathway - cell viability counter screen (AID 1159551); also: nearly all actives have a fitted effect of over 35% in size
How it was run: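 Following overnight attachment, C3RL4 reporter cells received DMSO-dissolved compounds and then retinol (1 uM final). Six hours later at 37 C, ATP content was measured by CellTiter-Glo luminescence.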

[14] = qHTS assay to identify small molecule antagonists of the retinoic acid receptor (RAR) signaling pathway (AID 1159552; also: nearly all actives have a fitted effect of over 50% in size)
How it was run: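 Cells of the C3RL4 line were seeded, incubated overnight, then dosed with compounds in DMSO followed immediately by retinol (1 uM final). Six hours later luciferase detection reagent went in; signal was measured after 30 min at RT.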

[15] = qHTS assay to identify small molecule agonists of the retinoic acid receptor (RAR) signaling pathway (AID 1159553)
How it was run: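 Cell line C3RL4, RARE luciferase reporter. Treatment: compounds in DMSO, 6 hr, 37 C, 5% CO2, after overnight plating. Detection: luminescence, 30 min RT after reagent.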

Measured: Potency

CC1(C)O[C@@H]2C[C@H]3[C@@H]4C[C@H](F)C5=CC(=O)CC[C@]5(C)[C@H]4[C@@H](O)C[C@]3(C)[C@]2(C(=O)CO)O1
inactive: all assays above

CCCCCC/C=C/CCCCCCCC(=O)O
inactive: all assays above

Cc1ccc(C)c(C)c1
inactive: all assays above

O=[N+]([O-])c1cccc(Cl)c1
not listed: [2]
inactive: all other assays above

CCOC(=O)C1OC1c1ccccc1 (stereo not drawn)
inactive: all assays above

C[C@@H](O)[C@H]1C(=O)N2C(C(=O)O)=C(S[C@@H]3CN[C@H](C(=O)N(C)C)C3)[C@H](C)[C@H]12
inactive: all assays above

C=C1C2CCC(C2)C1(C)C (stereo not drawn)
not listed: [2]
inactive: all other assays above

NCc1cccc(CN)c1
inactive: all assays above

CC1(C)CC(N=C=O)CC(C)(CN=C=O)C1 (stereo not drawn)
inactive: all assays above
